Screening results (PubChem BioAssay)
Pf growth 48h = P. falciparum growth inhibition at 48 hours (one generation); P. falciparum luciferase growth in erythrocytes, 48 h; Potency, µM (doses to about 28.7 µM), most hits filed as inhibitors; actives 5.9% (n = 310,000); AID 504832
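Erythrocytes infected with P. falciparum carrying an integrated firefly luciferase reporter (2% hematocrit, 0.1% parasitemia final) were exposed to compounds in RPMI 1640 with 0.5% Albumax at 37 C, 5% CO2. Growth inhibition was scored as reduced luminescence.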
Pf growth 96h = P. falciparum growth inhibition at 96 hours; P. falciparum luciferase reporter growth, 96 h; Potency, µM (series often up to 28.7 µM), most hits filed as inhibitors; actives 6.9% (n = 320,000); AID 504834
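Infected RBCs, 2% Hct / 0.05% parasitemia final; luciferase-reporter P. falciparum; cpd 96 h, 37 C, 5% CO2; luciferase detection reagent; luminescence.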
AMA1-RON2 inh = inhibitors of Plasmodium falciparum AMA1-RON2 interaction; AlphaScreen AMA1-biotinylated RON2 peptide binding; Potency, µM (highest dose often 58.2 µM), most hits filed as inhibitors; actives 0.2% (n = 360,000); AID 720542; further: nearly all actives have a fitted effect of over 45% in size
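AMA1 (3D7) with his tag at 25 nM final met compounds first, then biotinylated RON2 peptide at 25 nM; detection used donor plus acceptor beads, 10 µg/mL apiece, read by AlphaScreen after 30 min at room temperature.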
NS1 function inh = inhibitors of influenza NS1 protein function. Potency, µM (top dose mostly 46.1 µM). actives 0.4% (n = 270,000). AID 2326; calls by dose curve; further: actives are rising curves; nearly all actives have a fitted effect of over 50% in size
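S. cerevisiae expressing influenza A NS1, grown in glucose, washed, then diluted 1:100 into pH 6.0 -URA galactose medium with 23 nl compound. Growth recovery read as OD600; NS1-free strain serves as control.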
Sm TGR inh = blocks Schistosoma mansoni thioredoxin glutathione reductase | Q962Y6 | purified TGR, DTNB reduction, TNB absorbance 405 nm | Potency, µM (titrated, usually from 114 µM), most hits filed as inhibitors | actives 3% (n = 360,000) | AID 485364; further: nearly all actives have a fitted effect of over 60% in size
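TGR 20 nM + NADPH 100 uM (dispensed conc.), cpd preinc 15 min RT; start with NADPH (500 uM addition) then DTNB (15 mM addition). Kinetic TNB absorbance, 405 nm filter. Four-parameter Hill fit across titration.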
Numbers stand for hits; - = inactive; ? = inconclusive; . = no result shown; ! = a repeat was not active; [ ] = dose if it differs, or a comment. Rows were chosen to be rich in hits. Some 11% of all compounds tested hit in one or more screens of this group. Unless noted, the call rests on the fitted dose curve; in most records, active means well fitted curve in the direction sought with a large enough effect; inconclusive means small, poorly fitted or top-dose-only effect, or another doubt; inactive means no such curve, though single readings can be large; an effect the other way counts as inactive or inconclusive.

SMILES	Pf growth 48h	Pf growth 96h	AMA1-RON2 inh	NS1 function inh	Sm TGR inh
Cc1ccc(C)c(OCC(O)CN2CCC(CN3C(=O)c4cccc5cccc(c45)C3=O)CC2)c1 (centres undefined)	-	-	-	-	-
COc1ccccc1OCCCCN1CCN(C(c2ccccc2)c2ccccc2)CC1	?	12µM	?	-	-
CCn1c(CNC(=O)c2cccs2)nnc1SCC(=O)Nc1ccc(Cl)cc1	10µM	9.3µM	-	-	-
O=C(CSc1nnc(-c2cccs2)n1-c1ccccc1)N1CCCC1	-	9.28µM	-	-	-
CCC(NC(=S)NCc1ccc(F)cc1)c1ccc(C(C)C)cc1 (centres undefined)	10µM	?	-	-	-
O=C(O)CCc1ccc(-c2cccs2)n1NC(=O)c1ccc(Cl)cc1Cl	.	-	-	-	-
Cc1nn(Cc2ccc(Cl)cc2)c(C)c1NC(=O)CSc1n[nH]c(C)c1[N+](=O)[O-]	-	13µM	-	-	-
CCN(CC(=O)Nc1ccc(OC)cc1)C(=O)c1cccc(S(=O)(=O)N2CCN(c3ccccc3)CC2)c1	.	.	-	.	.
N=c1c2c(-c3ccccc3)c(-c3ccccc3)oc2ncn1CCN1CCOCC1	7.4µM	9.3µM	-	-	-
O=C(c1cccc(C(=O)N(c2ccccn2)C2CCCCC2)c1)N(c1ccccn1)C1CCCCC1	12µM	-	-	-	-
O=C1CCN(S(=O)(=O)c2cc(C(F)(F)F)ccc2Cl)CC1	-	-	-	.	-
CCc1ccc(S(=O)(=O)/N=C2/C=C(Sc3ncn[nH]3)C(=O)c3ccccc32)cc1	2.94µM	4.15µM	-	-	0.316µM
CC1=CC(C)(C)N(S(=O)(=O)c2ccc(C)cc2)c2cc(C)ccc21	.	9.28µM	-	-	-
Cc1nc(N)c(Cc2ccccc2F)c(N)n1	?	?	-	.	-
CN(Cc1cccc(F)c1)C(=O)c1cccc(S(=O)(=O)N2CCN(Cc3ccccc3)CC2)c1	-	-	-	-	-
Cc1nc2ccc(NC(=O)c3cncc(Br)c3)cc2s1	?	?	-	-	-
N#C[C@H](c1ccccc1)N1CCCN([C@@H](C#N)c2ccccc2)C1c1ccccc1O (some centres undefined)	.	.	.	-	.
CCOc1cc(/C=C2/C(=O)ON=C2C)ccc1OCc1ccc(F)cc1	-	-	-	-	-
COc1ccc(NC(C)=O)cc1NC(=O)c1cccc(S(=O)(=O)N2CCc3ccccc32)c1	13µM	?	-	.	-
CCCN1CCN(c2cc3c(cc2F)c(=O)c(S(=O)(=O)c2ccc(Cl)cc2)cn3C)CC1	.	.	.	.	-
Cc1nn2c(NC(C)C)c3c(nc2c1-c1ccccc1)CCC3	?	?	-	-	-
C1CCC(CNc2c3c(nc4nnnn24)CCCC3)CC1	?	13.1µM	-	-	?
COc1ccc(S(=O)(=O)NC2CC2)cc1Cl	-	2.3µM	-	-	-
Cc1nn(C)c(C)c1/C=C(/C(=O)C(C)(C)C)n1cncn1	-	-	-	-	?
CC1=C(C(=O)N(C)C)CC(CC(=O)NC2CCCC2)C(=O)N1CCC1=CCCCC1 (centres undefined)	.	.	-	.	.
SMILES	Pf growth 48h	Pf growth 96h	AMA1-RON2 inh	NS1 function inh	Sm TGR inh
COc1ccc(C)cc1NC(=O)C(c1ccccc1)N1CCN(CC(=O)NC2CC2)CC1 (centres undefined)	2.33µM	2.08µM	-	.	-
COc1ccc(Nc2nc3c(S(=O)(=O)c4ccc(Br)cc4)nnn3c3ccsc23)c(OC)c1	.	.	.	.	-
COc1ccc(Nc2nc(NCc3ccco3)nc(N/N=C/c3ccccc3)n2)cc1	1.85µM	-	-	-	-
Cc1cc2cc(CN(Cc3ccc4c(c3)OCO4)C(=O)c3cnccn3)c3nnnn3c2cc1C	-	.	-	?	-
Cc1c(F)cccc1NS(=O)(=O)c1ccc2c(c1)c(C)cc(=O)n2C	-	-	-	-	-
O=C(Nc1cccc(-n2cccn2)c1)C1CCCN(Cc2ccc(C#CCCO)cc2)C1 (centres undefined)	10.4µM	-	-	-	-
S=C(c1cn(CCOc2cccc3ccccc23)c2ccccc12)N1CCCC1	13.1µM	?	-	-	-
COc1cccc(NS(=O)(=O)c2ccc3[nH]cc(C(=O)NCCc4ccccc4)c(=O)c3c2)c1	.	.	.	.	-
COc1ccc(CN2CCC(N3CCC(C(=O)N4CCOCC4)CC3)CC2)c(F)c1	-	10.4µM	-	-	-
O=C(Cc1ccccc1)NCC(=O)N/N=C/c1ccc([N+](=O)[O-])s1	?	5.2µM	-	-	-
CCOC(=O)c1cccc(NC(=O)c2cc(C)nn2-c2ccccc2)c1	-[0.00184 µM]	-	-	-	-
CCOC(=O)c1c(C)[nH]c(N=Nc2ccccc2)c1C	.	-	13µM	-	-
NC(=O)CSc1nc2c(c(=O)n1-c1ccccc1)C1(CCCCC1)Cc1ccccc1-2	-	12µM	-	-	-
CCOc1ccccc1C(=O)Nc1cc(C(=O)NCC(C)C)ccc1Cl	7.38µM	1.65µM	.	-	-
O=C(CSc1ccc(-c2ccccn2)nn1)Nc1nccs1	-	-	-	.	-
O=C(C1CCN(C2CC(=O)N(Cc3ccccc3)C2=O)CC1)N1CCCCCC1 (centres undefined)	-	-	-	-	22µM
COC(=O)CNC(=O)C1Cc2ccccc2CN1S(=O)(=O)c1ccc(F)cc1 (centres undefined)	-[0.00184 µM]	-	-	-	-
CCN(CC)CCNC(=O)c1cc2cc(Br)ccc2s1	-	?	-	.	-
CC(=O)N/C(=C\c1ccccc1)C(=O)OCC(=O)c1c(N)n(C)c(=O)n(C)c1=O	.	.	-	.	.
COc1ccc(NC(=O)CN2CCN(CC(=O)Nc3ccccc3Cl)CC2)c(OC)c1	.	15µM	-	-	-
CC(=O)N(Cc1cc2cc(C)c(C)cc2n2nnnc12)CC1COCCO1 (centres undefined)	-	2.9µM	-	-	-
COCc1cc(C)nc(SCC(=O)Nc2cccc(C)c2C)c1C#N	?	?	-	-	-
Cc1nc(SCC(=O)c2ccccc2)c(C#N)c(-c2ccco2)c1C(=O)NCc1ccco1	9.3µM	?	-	-	?
CCOc1cc(/C=N/NC(=O)c2ccc(CN3CCOCC3)cc2)ccc1OC	-	-	-	-	.
CCC(=O)N1CCc2cc(Br)cc(S(=O)(=O)CCC(=O)NCc3ccccc3)c21	.	.	.	.	-
SMILES	Pf growth 48h	Pf growth 96h	AMA1-RON2 inh	NS1 function inh	Sm TGR inh
CC(C)n1nccc1NC(=O)Nc1ccccc1	-	-	-	-	-
COc1cccc2c(=O)c(SC(F)(F)C(F)C(F)(F)F)c(C)[nH]c12 (centres undefined)	6.57µM	3.7µM	-	-	-
CCOc1ccc(OCc2ccc(C(=O)N3CCCC3)o2)cc1	-	-	-	-	-
CCOc1cc(/C=N/OC(C)=O)ccc1OCc1ccccc1	-	10µM	-	-	-
COCCCNC(=O)Cn1cnc2sc(C)c(S(=O)(=O)N3CC(C)CC(C)C3)c2c1=O (centres undefined)	-	?	-	-	-
N#Cc1cccc(NC(=O)c2ccccc2C(=O)O)c1	-	-	-	-	-
CN1C(=O)CC(c2cn(Cc3ccccc3)c3ccccc23)C1=O (centres undefined)	?	2.62µM	-	-	-
CCCCCCN1CCN(c2ccccc2Cl)CC1	-	?	-	.	-
COCCN(C(=O)Cc1cccs1)C(C(=O)NCc1ccc(OC)cc1)c1ccc(OC)cc1 (centres undefined)	13µM	?	-	-	-
